Measured values published in PubChem BioAssay (EPA / NIEHS).
Inconclusive results are not listed. The source made the active and inactive calls. The calls were made as follows: active = hit-call score of the fitted dose curve at least 0.9, where 1 is the maximum; inconclusive = response in the unintended direction; inactive = score below 0.9.

Molecular target: Oxysterols receptor LXR-alpha (Homo sapiens) (UniProt Q13133)
Test: ATG_LXRa_TRANS: Attagene TRANS-FACTORIAL HepG2 Assay for human Liver X Receptor alpha (LXRa) (AID 2282980)
Details: HepG2 Attagene TRANS reporter, LXRa transactivation
Protocol: ATG_TRANS is a cell-based, multiplexed-readout assay that uses HepG2, a human liver cell line, with measurements taken at 24 hours after chemical dosing in a 24-well plate.ATG_LXRa_TRANS is one of 30 assay component(s) measured or calculated from the ATG_TRANS assay. It is designed to make measurements of mRNA induction, a form of inducible reporter, as detected with fluorescence intensity signals by Reverse transcription polymerase chain reaction (RT-PCR) and Capillary electrophoresis technology.Data from the assay component ATG_LXRa_TRANS was analyzed into 1 assay endpoint. This assay endpoint, ATG_LXRa_TRANS, was analyzed in the positive analysis fitting direction relative to DMSO as the negative control and baseline of activity. Using a type of inducible reporter, measures of mRNA for gain-of-signal activity can be used to understand the reporter gene at the transcription factor-level as they relate to the gene NR1H3. Furthermore, this assay endpoint can be referred to as a primary readout, because this assay has produced multiple assay endpoints where this one serves a reporter gene function. To generalize the intended target to other relatable targets, this assay endpoint is annotated to the nuclear receptor intended target family, where the subfamily is non-steroidal.
Human liver HepG2 cells are transiently transfected with multiple reporter transcription units (MRTUs) in 6-well plates using FuGene 6 reagent (Roche; 3 ml FuGene/1 mg DNA). The MRTU constructs are regulated by a cis-regulating element (promoter). […] A major difference between the CIS and TRANS system is that in CIS activities of endogenous TFs are measured, whereas the TRANS assay evaluates changes in activities of exogenous, chimeric NR-Gal4 proteins. […] At the end of 24 hour incubation, total RNA was isolated using TriZol reagent (Invitrogen). The isolated RNA is then reverse-transcribed using oligo(dT) primer and Mo-MLV reverse transcriptase (Invitrogen) with DNAse I (Ambion) treatment for 30 min. The one-tenth of the produced cDNA was amplified by PCR using Taq DNA polymerase (Invitrogen) and two reporter sequence-specific primers. The PCR products were fluorescently labeled by primer extension with 6-arboxyfluorescein (6-FAM) 5'-labeled reporter sequence-specific primer (2 min at 95 C, 20 s at 68 C and 10 min at 72 C) and these products were digested with 5U of HpaI (New England Biolabs) for 2h at 37 C. The fragments were purified using Qiaquick PCR columns (Qiagen), analyzed on an ABI 3130xL genetic analyzer (Applied Biosystems) with peak positions identified by using a set of X-rhodamine (ROX)-labeled MapMarker1000 molecular weight standards (BioVentures). The raw capillary electrophoresis data was processed using Attagraph software (Attagene).

Oxysterols receptor LXR-alpha (Homo sapiens), sequence (Q13133 whole entry, looked up): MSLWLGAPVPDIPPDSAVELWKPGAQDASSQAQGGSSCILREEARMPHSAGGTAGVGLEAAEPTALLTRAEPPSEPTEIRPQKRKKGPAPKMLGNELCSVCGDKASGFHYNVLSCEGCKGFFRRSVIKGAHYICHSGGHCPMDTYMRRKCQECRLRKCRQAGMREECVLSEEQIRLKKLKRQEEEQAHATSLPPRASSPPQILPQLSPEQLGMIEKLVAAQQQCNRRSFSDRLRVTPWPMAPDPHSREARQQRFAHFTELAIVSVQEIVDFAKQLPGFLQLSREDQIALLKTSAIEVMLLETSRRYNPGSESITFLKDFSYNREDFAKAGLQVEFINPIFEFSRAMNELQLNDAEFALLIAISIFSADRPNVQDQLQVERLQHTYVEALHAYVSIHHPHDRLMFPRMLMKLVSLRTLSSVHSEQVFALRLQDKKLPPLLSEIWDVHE

outcome, inactive:
Nc1ccc(NCCO)c([N+](=O)[O-])c1, C[Si](C)(C)O[Si](C)(C)C, CCCCCCCCCCCCCCCC(=O)OC/C=C(C)/C=C/C=C(C)/C=C/C1=C(C)CCCC1(C)C, C[C@H]1O[C@@H](O[C@H]2[C@@H](O)C[C@H](O[C@H]3[C@@H](O)C[C@H](O[C@H]4CC[C@@]5(C)[C@H](CC[C@@H]6[C@@H]5C[C@@H](O)[C@]5(C)[C@@H](C7=CC(=O)OC7)CC[C@]65O)C4)O[C@@H]3C)O[C@@H]2C)C[C@H](O)[C@@H]1O, CCCC(=O)c1ccccc1, COS(=O)(=O)O, Nc1ccc2cc(S(=O)(=O)O)cc(O)c2c1N=Nc1ccccc1C(F)(F)F, Cc1cc(CCC(=O)OCCOCCOCCOC(=O)CCc2cc(C)c(O)c(C(C)(C)C)c2)cc(C(C)(C)C)c1O, C[C@H]1C[C@@H](O)CC(C)(C)C1, Cc1ccc(S(N)(=O)=O)cc1, CCCCCCC(C)(C)S, CC1(C)COCN1, Cc1occc(=O)c1OC(=O)C(C)C, CCC(C)c1cc([N+](=O)[O-])cc([N+](=O)[O-])c1OC(=O)OC(C)C (stereo not given), CCCCC(CC)C(=O)OC(C)C (stereo not given), Cc1ncc[nH]1, CCCCSCCCC, CCc1ncc(C)[nH]1, CC=Cc1ccc(OCC)c(O)c1, CCOC(=O)COC(=O)c1cc(Oc2ccc(C(F)(F)F)cc2Cl)ccc1[N+](=O)[O-], [O-]n1ccccc1=S.[O-]n1ccccc1=S.[Zn+2], CCC(=O)OCCOc1ccccc1, CC1CCC(C(C)C)C(O)C1 (stereo not given), CN(C)CCOC(C)(c1ccccc1)c1ccccn1 (stereo not given), CC(=O)O[C@@H]1CC2CCC1(C)C2(C)C (stereo not given in full), Cc1c(C2(c3cc(Br)c(O)c(Br)c3C)OS(=O)(=O)c3ccccc32)cc(Br)c(O)c1Br, c1ccc2cc(Nc3ccc(Nc4ccc5ccccc5c4)cc3)ccc2c1, Nc1ccc2c(O)cc(S(=O)(=O)O)cc2c1, COc1ccc(CCC(C)=O)cc1, OCC(O)c1ccccc1 (stereo not given), O=CN1CCOCC1, CCCCC(CC)COC(=O)c1ccc(O)cc1 (stereo not given), O=C1OC2(c3ccccc31)c1ccc(O)c(Br)c1Oc1c2ccc(O)c1Br, C=Cc1ccncc1, O=CCc1ccccc1, OCc1ccc(Cl)cc1Cl, C=C(C)[C@@H]1CC=C(C)C(=O)C1, COC(=O)C=C(C)CCC=C(C)C, CC(=O)NCCO, CC(=O)OCCCc1ccccc1
